# Values joined by “and” are separate entries in the source; they are usually repeats but may differ in a detail not shown here. Identical values can stand only once. About 5,100 (32%) of roughly 16,000 compounds were called active. About 25% were inconclusive and are not listed. The call rests on the fitted dose curve; in most records, active means well fitted curve in the direction sought with a large enough effect; inconclusive means small, poorly fitted or top-dose-only effect, or effect the other way; inactive means no such curve, though single readings can be large or run the other way. The list shows a part of the results.
# Target: Cytochrome P450 3A4 (Homo sapiens) (UniProt P08684)
# Sequence (P08684 whole entry, looked up): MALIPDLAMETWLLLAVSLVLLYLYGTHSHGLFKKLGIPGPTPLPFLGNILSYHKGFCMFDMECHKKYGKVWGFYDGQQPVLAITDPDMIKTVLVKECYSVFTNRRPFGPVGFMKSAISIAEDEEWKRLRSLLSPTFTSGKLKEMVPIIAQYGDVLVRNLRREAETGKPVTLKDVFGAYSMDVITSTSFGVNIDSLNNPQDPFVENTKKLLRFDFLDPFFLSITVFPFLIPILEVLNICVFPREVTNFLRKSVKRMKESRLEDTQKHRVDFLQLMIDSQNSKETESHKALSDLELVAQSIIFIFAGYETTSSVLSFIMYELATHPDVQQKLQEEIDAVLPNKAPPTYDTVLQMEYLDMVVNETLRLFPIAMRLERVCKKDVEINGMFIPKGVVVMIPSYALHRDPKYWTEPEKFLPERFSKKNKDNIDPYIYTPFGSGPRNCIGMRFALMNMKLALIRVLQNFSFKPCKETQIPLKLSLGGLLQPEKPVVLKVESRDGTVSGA
# Assay: Cytochrome panel assay with activity outcomes
# Conditions: recombinant CYP, pro-luciferin dealkylation, luminescence, p450-cyp3a4; series mostly up to 57.1 µM; activity, negative = inhibition: at the top concentration
# On the % scale 0 is the no-effect control and ±100 the full control effect.
Structure (SMILES),"activity, negative = inhibition",AC50
O=C(CNC(=O)/C(=C\c1ccccc1)NC(=O)c1ccc(Br)cc1)OCc1ccccc1,–,0.2 µM (active)
O=[N+]([O-])c1ccc(N2CCCC2)cc1N1CCCC1,-24.1% (inactive),–
COc1ccc(CNc2ccnc(-c3ccc4c(c3)OCO4)n2)c(OC)c1,–,1 µM (active)
Cc1ccccc1-c1ccc2ncnc(NC3CC3)c2c1,–,3.16 µM (active)
CO[C@H]1COC(=O)C/C=C\[C@H](C)[C@@H](OC)COC(=O)[C@H](Cc2ccccc2)NC(=O)C/C=C\[C@@H]1C,–,3.16 µM (active)
O=C(CSCC(=O)OCn1nnc2ccccc2c1=O)Nc1ccc(Cl)cc1,–,22.4 µM (active)
CNc1cnn(-c2ccccc2)c(=O)c1Cl,6.78% (inactive),–
Cc1ccc(/C=C2\SC(=S)N(CCCC(=O)Nc3ccccn3)C2=O)cc1,-14.5% [at 2.29 µM] (inactive),–
COc1ccc(OC)c2[nH]c(=O)c(CCNC(=O)c3ccc(S(=O)(=O)N4CCCC4)cc3)cc12,–,15.8 µM (active)
O=C(CCN1C(=O)C2C3C=CC(C3)C2C1=O)Nc1ccc2ncccc2c1 (stereo not given),–,2.51 µM (active)
COc1ccc2c(c1)CCC1[C@@H]2CCC2(C)[C@@H](NCCCCCCN3C(=O)C=CC3=O)CC[C@@H]12 (stereo not given in full),3.28% (inactive),–
COc1ccc(CNc2ncnc3ccc(-c4cccnc4)cc23)c(OC)c1,–,1.26 µM (active)
CN(Cc1ccco1)c1cc(-c2cccc(C#N)c2)ncn1,–,inactive
OCCN(CO)CO,-1.86% [at 11.4 µM] (inactive),–
CN1CCN(c2nc3c(c(=O)n(C)c(=O)n3C)n2C)CC1,0.305% [at 11.4 µM] (inactive),–
CCn1c2ccccc2c2cc(N=C3SC(CC(=O)Nc4ccccc4)C(=O)N3C)ccc21 (stereo not given),–,5.01 µM (active)
c1ccc(CCc2nc(-c3ccccc3)no2)cc1,-24.8% (inactive),–
Cc1cc(=O)[nH]c2ccccc12,-3.24% (inactive),–
CCOC(=O)CCN1C(=O)[C@H]2[C@H]3[C@H](O)[C@H](O)C/C(=N/OC/C=C(\C)CCC=C(C)C)[C@H]3CC[C@@H]2C1=O,-16.7% [at 11.4 µM] (inactive),–
Oc1ccc(/C=N/NC(=S)NCc2ccco2)cc1,-2.66% [at 2.29 µM] (inactive),–
Cc1cccc(CNc2ncncc2-c2ccccc2Cl)c1,–,0.2 µM (active)
C=CCn1c(-c2cccn(Cc3ccccc3)c2=O)n[nH]c1=S,–,12.6 µM (active)

Structure (SMILES),"activity, negative = inhibition",AC50
Cc1ccc(Nc2ncccc2C(=O)NCc2cccs2)c(C)c1,–,12.6 µM (active)
NC(=O)Nc1n[nH]c(-c2ccccc2)n1,-3.37% [at 11.4 µM] (inactive),–
CO[C@@H]1COC(=O)C/C=C\[C@@H](C)[C@H](OC)COC(=O)[C@@H](C)COC(=O)C/C=C\[C@H]1C,-12.1% [at 11.4 µM] (inactive),–
CCCCCCCCCCCCCCCC(=O)C(F)(F)F,-11.7% (inactive),–
O=C(NCc1ccccn1)C1CC(c2ccc(Cl)c(Cl)c2)=NO1 (stereo not given),–,25.1 µM (active)
CC1(C)OC(=O)N(Cc2ccco2)C1(C)O (stereo not given),-11.6% (inactive),–
N#C/C(=C\c1ccc(Cl)cc1)c1nc2ncccc2[nH]1,-7.91% [at 2.29 µM] (inactive),–
CCSc1nnc(NC(=O)C(C(F)(F)F)C(F)(F)F)s1,-17% (inactive),–
CCc1ncc(CO)n1Cc1cccc2ccccc12,-11.4% [at 11.4 µM] (inactive),–
CCN1CCN(C(=O)N[C@H](C(=O)N[C@@H]2C(=O)N3C(C(=O)O)=C(CSc4nnnn4C)CS[C@@H]23)c2ccc(O)cc2)C(=O)C1=O,-6.92% [at 25.6 µM] (inactive),–
Cn1nc(C(F)(F)F)c(C(=O)Nc2ccc(F)cc2F)c1Sc1ccc(C(F)(F)F)cc1,–,12.6 µM (active)
CO[C@H]1COC(=O)C/C=C\[C@@H](C)COC(=O)[C@@H](C)NC(=O)C/C=C\[C@@H]1C,14.4% [at 11.4 µM] (inactive),–
Clc1ccc2c(c1)C1=C(C(c3ccncc3)O2)C(c2ccc(Br)cc2)n2ncnc2N1 (stereo not given),–,2.51 µM (active)
Cc1ccc2[nH]c(=O)c(NC(N)=S)nc2c1,-26.7% (inactive),–
CCC(=O)Nc1ccc(NC(=O)CSc2nnnn2-c2cccnc2)cc1C,–,3.55 µM (active)
C/C(CCN1CCCCc2nc(C)c(C)cc21)=N\O[C@@H](C)c1cc(-c2c(C)cc(C)cc2C)no1,–,3.98 µM (active)
CCCNC(=O)OC[C@@H]1O[C@H](CCO/N=C(\C)CCN2CCCCc3nc(C)c(C)cc32)C=C[C@@H]1Oc1ccc(OC)cc1,–,3.16 µM (active)
CC(C)[C@@H]1NC(=O)[C@H](CCCCN)NC(=O)[C@H](Cc2c[nH]c3ccccc23)NC(=O)[C@H](Cc2ccc(O)cc2)NC(=O)[C@H](C)N(C)C(=O)[C@H](Cc2ccccc2)NC1=O,–,3.98 µM (active)
Cc1ccc(/C=C/C(=O)c2nc3ccccc3[nH]2)cc1,-18.1% [at 2.29 µM] (inactive),–
COC(=O)c1c(-c2cc(OC)c(OC)c(OC)c2)c2ccnc(OCc3ncccn3)c2c(=O)n1Cc1ccnc(C)c1,–,15.8 µM (active)
COc1ccc(C(=O)N2CCC3(CCCN(C(=O)Nc4cccc(C#N)c4)C3)CC2)cc1,–,6.31 µM (active)
CC1=CC(=O)C=CC1(C)C(Cl)(Cl)Cl (stereo not given),2.38% [at 2.29 µM] (inactive),–

Structure (SMILES),"activity, negative = inhibition",AC50
CN(CCC(=O)O)S(=O)(=O)c1ccccc1,-26.6% [at 11.4 µM] (inactive),–
COc1ccc(C2=Nc3cccc4cccc(c34)N2)cc1,12.5% (inactive),–
CCOC(=O)c1c2ccc(OCC(=O)N/N=C/c3ccc(Cl)cc3)cc2n2ccccc12,-26.7% [at 2.29 µM] (inactive),–
O=C(Nc1ccc2c(c1)OCCO2)c1cccc2nc3ccccc3nc12,–,11.2 µM (active)
Cc1cc(NC(=O)c2ccc(S(=O)(=O)N(C)C)cc2)n(-c2ccccn2)n1,8.07% (inactive),–
CCCc1cc2c(cc1NC(=O)c1ccccc1C)OCO2,–,2.51 µM (active)
COc1ccc(C(=O)N/C(=C/c2cccs2)C(=O)NCCCn2ccnc2)cc1OC,–,1.58 µM (active)
O=C(O)C[C@H](Cc1ccc2c(c1)OCO2)C(=O)O,-6.76% [at 11.4 µM] (inactive),–
NCC[C@H]1CCC[C@H](CCN)N1,0.169% (inactive),–
O=C(c1cc(C(F)(F)F)cc(C(F)(F)F)c1)N1CCC2(CC1)CN(Cc1ccccc1)C2,1.61% (inactive),–
CN(C)C(=O)c1ccc(-c2cncnc2NCc2cccs2)cc1,–,3.16 µM (active)
Fc1ccc(Nc2ncncc2-c2ccoc2)cc1,–,0.501 µM (active)
O=C(O)CCSCc1ccccc1,-12.2% [at 11.4 µM] (inactive),–
CC(=O)c1c(C(C)=O)c(C)n(NC(=O)c2ccccc2Cl)c1C,17.3% (inactive),–
CN(Cc1cnc2nc(N)nc(N)c2n1)c1ccc(C(=O)N[C@@H](CCC(=O)O)C(=O)O)cc1,–,inactive
COc1ccccc1NC(=O)C1=C(C)Nc2nnnn2C1c1cccc(Br)c1 (stereo not given),–,2.51 µM (active)
Cc1nc2ccccc2n1CC(=O)N/N=C\c1ccccn1,-14.7% (inactive),–
O=C(Nc1ccccc1C(=O)NCCc1ccccc1)c1ccco1,–,14.1 µM (active)
O=S(=O)(c1ccccc1)N1CCC2(CC1)CN(Cc1nccs1)C2,22.3% (inactive),–
CCN1C(=O)[C@H]2[C@H]3[C@H](O)[C@H](O)C/C(=N/O[C@@H]4O[C@@H](COC(C)=O)[C@@H](OC(C)=O)[C@@H](OC(C)=O)[C@H]4OC(C)=O)[C@@H]3CC[C@@H]2C1=O,-19.3% [at 11.4 µM] (inactive),–
CCC(C)n1nnc2c(=O)oc3ccccc3c21 (stereo not given),-20% (inactive),–
CCCN(C(=S)Nc1ccccc1)C1CCS(=O)(=O)C1 (stereo not given),-16.8% (inactive),–

Structure (SMILES),"activity, negative = inhibition",AC50
CC(=O)c1cc(C#N)c(Oc2ccc(F)cc2)nc1C,-27.3% (inactive),–
CS(=O)(=O)c1nc2ccccc2n1Cc1ccccc1,8.52% (inactive),–
Cc1ccc(OCC(O)Cn2c3ccccc3c3ccccc32)cc1 (stereo not given),–,17.8 µM (active)
O=c1/c(=C\c2ccc(O)cc2)sc2n1C(c1ccccc1)C(c1ccccc1)=NN=2 (stereo not given),20.5% [at 0.457 µM] (inactive),–
N=C(N)[C@H](N=Nc1ccccc1)C(N)=O,-11.5% [at 11.4 µM] (inactive),–
CCc1cc2c(=O)c(-c3nc4ccccc4n3C)c(C)oc2c(CN(CC)CC)c1O,-26.8% (inactive),–
O=C(CSc1nnc(-c2cccc(S(=O)(=O)N3CCOCC3)c2)n1C1CCCCCC1)NCc1ccccc1,–,2.51 µM (active)
C[N+]1(C)C[C@@H](O)C[C@@H]1C(=O)[O-],8.58% [at 25.6 µM] (inactive),–
C=CCC(C(=O)OC)(C(=O)OC)c1ccc([N+](=O)[O-])cn1,-25.4% (inactive),–
COc1cccc(-c2nccc(N(C)Cc3ccco3)n2)c1,–,20 µM (active)
O=C(O)C1CCCCC1C(=O)Nc1ccccc1Cl (stereo not given),–,inactive
O=C1O/C(=C\Br)CC[C@@H]1c1cccc2ccccc12,–,3.98 µM (active)
O=C1NCN(c2ccccc2)C12CCN(CCCC(c1ccc(F)cc1)c1ccc(F)cc1)CC2,-9.23% [at 25.6 µM] (inactive),–
CO[C@@H]1COC(=O)[C@H](Cc2ccccc2)NC(=O)C/C=C\[C@@H](C)[C@H](OC)COC(=O)[C@@H](C)NC(=O)C/C=C\[C@H]1C,-25.2% [at 11.4 µM] (inactive) and -29.9% [at 11.4 µM] (inactive),–
N.N.O=C(O)C1(C(=O)O)CCC1.[Pt],–,39.8 µM (active)
CCOc1ccc(OCCOc2ncnc3ccccc23)cc1,-3.65% [at 2.29 µM] (inactive),–
CCOc1cc(CNCCO)c(Cl)cc1OCC(=O)NCCc1ccccc1,–,0.794 µM (active)
O=C(N/N=C/c1ccco1)c1ccc(Br)o1,-15.3% (inactive),–
CO[C@@H]1COC(=O)CC=C[C@@H](C)[C@@H]2C=C[C@@H](O)[C@@H](COC(=O)C/C=C\[C@H]1C)O2,-26.7% [at 11.4 µM] (inactive),–

# — PubChem BioAssay AID1851 (National Center for Advancing Translational Sciences (NCATS), 2009)
